The values that follow come from PubChem BioAssay (Tox21).

Each structure is given as a SMILES string. Inconclusive results are not listed. Where a call stands in place of a potency, no number is given. Active and inactive are the calls of the source. Calls come from the whole dose curve.

Sequence of 5-hydroxytryptamine receptor 2A (Homo sapiens) (P28223 whole entry, looked up): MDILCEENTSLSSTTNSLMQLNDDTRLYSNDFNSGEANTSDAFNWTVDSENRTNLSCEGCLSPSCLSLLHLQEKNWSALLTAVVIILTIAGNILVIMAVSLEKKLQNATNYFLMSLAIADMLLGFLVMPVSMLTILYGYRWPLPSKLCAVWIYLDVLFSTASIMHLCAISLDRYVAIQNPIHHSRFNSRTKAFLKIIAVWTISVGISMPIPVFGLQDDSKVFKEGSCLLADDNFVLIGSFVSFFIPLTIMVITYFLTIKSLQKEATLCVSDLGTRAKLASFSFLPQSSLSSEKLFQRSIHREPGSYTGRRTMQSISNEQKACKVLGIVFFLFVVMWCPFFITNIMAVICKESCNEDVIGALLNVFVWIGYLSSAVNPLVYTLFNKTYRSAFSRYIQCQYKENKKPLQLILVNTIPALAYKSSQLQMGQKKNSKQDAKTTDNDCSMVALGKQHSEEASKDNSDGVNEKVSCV

The assay addresses 5-hydroxytryptamine receptor 2A (Homo sapiens) (UniProt P28223). Nature of the assay: 5-hydroxytryptamine receptor 2A (HTR2A) small molecule antagonists, cell-based qHTS assay (AID 1963586). Note: nearly all actives have a fitted effect of over 45% in size. Conditions: HTR2A-CHO cells, DOI-induced calcium flux, fluorescence; series mostly up to 61.5 µM. An excerpt:
National Center for Advancing Translational Sciences [NCATS]
Division of Preclinical Innovation [DPI]
U.S. Environmental Protection Agency [EPA]
National Institutes of Environmental Health Sciences [NIEHS]
National Toxicology Program [NTP]
U.S. Food and Drug Administration [FDA]
The HTR2A receptor is a subtype of the 5-HT2 receptor that belongs to the serotonin receptor family and is a G protein-coupled receptor (GPCR). The HTR2A-CHO cell line stably expressing human 5-hydroxytryptamine receptor 2A (HTR2A) can be used for screening antagonists of interactions between 5-HT2 and its ligands. The HTR2A-CHO calcium flux assay is a homogeneous fluorescence-based assay for detecting the intracellular calcium level using FDSS kinetic plate reader system.
Tox21 Assay Protocol Summary:
HTR2A-CHO cells were dispensed at 2000 cells/3uL/well in 1536-well black-clear bottom plates using a Multidrop Dispenser. After the assay plates were incubated at a 37 C/5% CO2 incubator for 18 h, 3 uL of Dye Loading Buffer was transferred to the assay plate by a Flying Reagent Dispenser. The assay plates were incubated at 37 C for 1h. For antagonist mode, 23 nL of compounds dissolved in DMSO, positive controls or DMSO only was transferred to the assay plate by a pin tool. After 5 min incubation at room temperature, 1.5 uL of 4-Iodo-2,5-dimethoxy-alpha-methylbenzeneethanamine hydrochloride (DOI) at 4nM was added to each well. The fluorescence intensity in the plates was measured using FDSS 7000EX kinetic plate reader for 3 min at 1 sec intervals.
On to `c1ccc(B(c2ccccc2)c2ccccc2)cc1`, for which the Potency result was “inactive”.

Regarding `CN(c1nccc(=O)[nH]1)C1CCN(c2nc3ccccc3n2Cc2ccc(F)cc2)CC1`, the Potency entry was “inactive”.

In the case of `Cc1nc2ccc(CN(C)c3ccc(C(=O)N[C@@H](CCC(=O)O)C(=O)O)s3)cc2c(=O)[nH]1`, the Potency entry was “inactive”.

`CC(C)CCCC(C)CC=O` (stereo not given): the Potency entry was “inactive”.

In the case of `Cc1cc(NC(=O)C(=O)O)cc(C)c1Oc1ccc(O)c2c1CCC2`, the Potency entry is “inactive”.

With `CCCCCCCCCC(C)C=O` (stereo not given), the Potency entry was “inactive”.

`CCC(C)O` (stereo not given): the Potency result is “inactive”.

Turning to `C/C(=C\c1ccc(C(=O)O)cc1)c1ccc2c(c1)C(C)(C)CCC2(C)C`, the Potency entry is “inactive”.

Turning to `CCN(CCC#N)c1ccc(N=Nc2c(Cl)cc([N+](=O)[O-])cc2Cl)cc1`, the Potency result is “inactive”.

For `c1cnc(N2CCN(Cc3ccc4c(c3)OCO4)CC2)nc1`, the Potency entry is “inactive”.

In the case of `c1csc(SSc2cccs2)c1`, the Potency result was “inactive”.

Take `COc1ccc(C(=O)c2ccc(C)cc2)c(O)c1`: the Potency result was “inactive”.

With `CCCCOCC(C)OCC(C)O` (stereo not given), the Potency entry is “inactive”.

On to `C=CC(C)(CCC=C(C)C)OC(=O)/C=C/c1ccccc1` (stereo not given), for which the Potency entry is “inactive”.

In the case of `CC(C)=CC=O`, the Potency result was “inactive”.

Turning to `c1coc(Cn2cccc2)c1`, the Potency entry is “inactive”.

Take `COC(=O)CSc1cc(N=c2sc(=O)n3n2CCCC3)c(F)cc1Cl`: the Potency result was “inactive”.

As to `NNC(=O)CP(=O)(c1ccccc1)c1ccccc1`, the Potency result is “inactive”.

Take `C[C@]12CC[C@@H]3c4ccc(O)cc4CC[C@H]3[C@@H]1CC[C@@H]2OC(=O)CCC1CCCC1`: the Potency entry is “inactive”.

On to `Oc1ccc2ccccc2c1`, for which the Potency entry is “inactive”.

For the compound `CC1(C)[C@@H](O)CC[C@]2(C)[C@H]3C(=O)C=C4[C@@H]5C[C@@](C)(C(=O)O)CC[C@]5(C)CC[C@@]4(C)[C@]3(C)CC[C@@H]12`, the Potency result is “inactive”.

Take `CC(CN(CCN(CC(C)OCCO)CC(C)OCCO)CC(C)OCCO)OCCO` (stereo not given): the Potency result was “inactive”.

As for `CCCCCC/C=C/C=O`, the Potency entry is “inactive”.

`O=C1c2ccccc2C(=O)c2c(O)c(O)cc(O)c21`: the Potency entry is “inactive”.

As for `COc1ccc(C(=O)/C(Br)=C\C(=O)O)cc1`, the Potency entry is “inactive”.

For the compound `Cc1cc(Cl)c(C)cc1Cl`, the Potency result is “inactive”.

`CC(=O)OC(C)OC(C)=O`: the Potency entry is “inactive”.

Take `COC(=O)CCS`: the Potency result is “inactive”.

Take `Cc1ccc2c(Br)cc(Br)c(O)c2n1`: the Potency entry was “inactive”.

As for `S=C([S-])NCCNC(=S)[S-].[Mn+2]`, the Potency result was “inactive”.

Turning to `Oc1ccc(Cc2ccccc2)cc1`, the Potency entry is “inactive”.

`CCCCCCCCCCO[C@@H]1O[C@H](CO)[C@@H](O)[C@H](O)[C@H]1O`: the Potency entry was “inactive”.

On to `CC(=O)SCc1ccco1`, for which the Potency entry was “inactive”.

In the case of `CCOc1ccc2nc(S(N)(=O)=O)sc2c1`, the Potency result was “inactive”.

With `CC(C)=CCCC(C)CCOC=O` (stereo not given), the Potency entry was “inactive”.

With `CC1=C(C=O)C(C)(C)CCC1`, the Potency entry is “inactive”.

On to `CC(CCc1ccc2c(c1)OCO2)NN` (stereo not given), for which the Potency result was “inactive”.

In the case of `CCCCC=O`, the Potency result is “inactive”.

In the case of `O=C1OC2(c3ccccc31)c1ccc(O)c(Br)c1Oc1c2ccc(O)c1Br`, the Potency result is “inactive”.

As to `O=[N+]([O-])c1ccc(Nc2ccc(Nc3ccccc3)c(S(=O)(=O)O)c2)c([N+](=O)[O-])c1`, the Potency result was “inactive”.
